Compound activity from PubChem BioAssay.
This excerpt belongs to a sample that is enriched for hits.
RVFV N-RNA FP – inhibitors of Rift Valley Fever Virus nucleocapsid-RNA interaction; P21700; RVFV N-RNA binding, fluorescence polarization; stronger effect = lower value; % bound, % (test concentration not listed); 20,000 compounds, 0.1% hits; in the data active = % bound below about 75%
A number is an active result; i = inactive; ! = not confirmed by another sample.

SMILES	RVFV N-RNA FP
CCN(CC)Cc1c(O)ccc2c1O/C(=C\c1ccc(C(=O)OC)cc1)C2=O	i
CCn1nc(C)c(C(C#N)N2N=C(C)CC2c2ccccc2)c1C (stereo not given)	i
NC(=O)CSc1nc2ccc(Cl)cc2[nH]1	i
Cc1cc(NS(=O)(=O)c2ccc(N3C(=O)c4ccccc4C3=O)cc2)no1	i
O=c1[nH]cc(S(=O)(=O)N2CCCCCC2)c(=O)[nH]1	i
COC(C(=O)NN=C1CCN(C)CC1)c1ccccc1 (stereo not given)	i
COc1cccc(NC(=O)NCc2ccccc2)c1	i
O=S1(=O)CCC2CC=CCC21 (stereo not given)	i
CCCc1cc(=O)[nH]c(/N=C(/NC(=O)c2ccccc2)Nc2ccccc2)n1	i
CCSc1nc(=O)n(Cc2cccnc2)c2c1CCC2	i
NC(=O)Nc1cc(-c2ccccc2)sc1C(N)=O	i
COC(=O)C1=C(C)NC(=S)NC1/C=C/c1ccccc1 (stereo not given)	i
O=C1CC(c2ccccc2)CC(O)=C1C=NCc1cccnc1 (stereo not given)	i
CC1CCN(CC(=O)C(C#N)c2ccccc2)CC1 (stereo not given)	i
CC1=C(C(N)=O)C(/C=C/c2ccccc2)n2ncnc2N1 (stereo not given)	29
COC1CCCCC1Nc1ccccc1 (stereo not given)	i
Cc1cccc2nc(CSc3nnc(-c4ccccc4)o3)cn12	i
CCCNC(=O)COc1ccc(OC)cc1	i
Cc1ccc(CNC(=O)c2ccc3nc[nH]c3c2)cc1	i
CC1CC(C)CN(C(c2ccco2)c2sc3ncnn3c2O)C1 (stereo not given)	i
CCC(=O)N=c1sc2cc(NC(C)=O)ccc2n1CCOC	i
CCNC(=S)NC(=NC1CCCC1)Nc1nc(C)cc(C)n1	i
COC(=O)c1ccc(S(=O)(=O)N2CCCN(C(=O)OC(C)(C)C)CC2)n1C	i
Cc1cc(C)nc(NOCc2ccccc2)n1	i
Cn1/c(=N/N)sc2ccccc21	i
SMILES	RVFV N-RNA FP
Cc1nc2c(ccc3nc(Nc4nc5cc6c(cc5s4)OCCO6)sc32)s1	i
CN(C)P(=O)(OCC(F)(F)F)N(C)C	i
N/C(Cc1ccc(-c2csnn2)cc1)=N\OC(=O)C1CC1	i
Cc1ccnc(NC(=O)CCSc2ccccc2)c1	i
S=C(Nc1ccccc1)N1CCCC1	i
Cc1nc2ccccc2c(=O)n1-c1cccc(NC(=O)c2ccc(Br)o2)c1	i
CC(NC(=O)c1cccs1)C(C)(C)C (stereo not given)	i
O=C(N1CCOCC1)n1ccnc1	i
CCN(C#N)c1ccc(Cc2ccc(N(C#N)CC)cc2)cc1	i
CC1=C(C(N)=O)C(c2ccccc2F)NC(=O)N1 (stereo not given)	i
c1ccc(CN2CCC(NN3CCOCC3)CC2)cc1	i
O=C(CC1SC(=O)NC1=O)Nc1ccc(F)cc1 (stereo not given)	i
OCC(O)CN=Cc1c(O)[nH]c2ccccc12 (stereo not given)	i
CC(=O)Nc1ccc(Cl)cc1C(F)(F)F	i
COC(=O)c1ccc(CSc2ncnc3c2cnn3-c2ccc(C)cc2C)o1	i
N#CCCOC1(C#CC#CC2(OCCC#N)CCCCC2)CCCCC1	i
Nc1nonc1NC(=O)N/N=C/c1ccc(C(F)(F)F)cc1	i
COc1ccc(CCn2c(N)c(Br)c(=O)[nH]c2=O)cc1OC	i
O=C1C(C2=C3C(=Nc4ccccc43)/C(=C\c3ccc(O)cc3)C2=O)=C2C(=Nc3ccccc32)/C1=C\c1ccc(O)cc1	i
Cn1c([N+](=O)[O-])cc[n+]1C	i
NS(=O)(=O)c1ccc(C(=O)Nc2ccc(-c3cn4c(n3)SCC4)cc2)cc1	i
O=C(CN1CCOCC1)N/N=C/c1ccccc1	i
CC1CCN(Cc2c(F)cccc2F)CC1	i
COc1ccc(NC2CCN(C3CC(=O)N(c4ccc(Cl)cc4)C3=O)CC2)cc1 (stereo not given)	i
C[C@H](N)CN1CCc2ccc(Br)cc21	72
SMILES	RVFV N-RNA FP
NNC(=O)Cn1nnc(N2CCOCC2)n1	i
CN=c1nc(-c2ccccc2)n(-c2ccccc2)s1	50
O=C(c1ccco1)N1CCN(C(=O)c2cc3cc(Br)cc(Br)c3oc2=O)CC1	i
O=C1NC(=S)NC(=O)C1=C1C=C(c2ccccc2)N(CCN2CCOCC2)C2=C1CCCC2	i
COC(=O)C1(c2ccc(OC)c(OC)c2)CCCC1	i
N/C(=N\c1nc2ccccc2s1)NC(=O)c1ccccc1N	i
O=C(/N=C1/SCCN1CC(=O)c1ccccc1)Nc1ccccc1	i
O=c1ccc(-c2ccco2)nn1Cc1ccc(Cl)c(Cl)c1	i
C=CCN=Cc1c(O)[nH]c2ccccc12	i
CC(=O)Nc1ccc2c(c1)sc(=NC(=O)c1cccs1)n2C	i
O=C1/C(=C/c2ccccc2)Oc2c1ccc(O)c2CN1CCOCC1	53
COc1ccc(CCNC(=O)Cn2c(-n3nc(C)cc3C)nc(C)c(C)c2=O)cc1OC	i
CCCn1c(=NC(=O)C(C)(C)C)sc2cc3c(cc21)OCO3	i
CCc1c(C)c2ccc(O)c(CN(C)C)c2oc1=O	i
CC1CCN(Cc2c(O)ccc3c2O/C(=C\c2ccccc2)C3=O)CC1	56
O=C(O)c1ccc(I)o1	i
